Screens: PubChem, National Center for Advancing Translational Sciences (NCATS)
SARS PLP yeast = qHTS of Yeast-based Assay for SARS-CoV PLP | Potency, µM (titrated, usually from 32.9 µM), for the others: at the top dose activity, positive = growth rescue, usual class: activators | S. cerevisiae expressing SARS-CoV PLpro, growth rescue | AID 485353, 2010 | actives 0.19% (n = 330,000); calls by dose curve; further: 0% is about no effect; nearly all actives have a fitted effect of over 55% in size
Sm TGR inh = qHTS Assay for the Inhibitors of Schistosoma Mansoni Peroxiredoxins. Schistosoma mansoni thioredoxin glutathione reductase (TGR), Q962Y6. purified TGR, DTNB reduction, TNB absorbance 405 nm. Potency, µM (series often up to 114 µM), without a hit: at the top dose activity change, negative = inhibition, most hits filed as inhibitors. actives 3% (n = 360,000). AID 485364, 2010; active means well fitted inhibition curve with a large enough effect; inconclusive means small, poorly fitted or top-dose-only effect; inactive means no such curve, though single readings can be large or run the other way; further: on the % scale 0 is the no-effect control and ±100 the full control effect; nearly all actives have a fitted effect of over 60% in size
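First, TGR (20 nM dispensed) and NADPH were mixed with compound. Second, a 15 min room-temperature incubation followed. Third, further NADPH and then DTNB were added to start the reaction. Finally, TNB absorbance was monitored kinetically.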
* marks the source's active call; other numbers are inactive results; ? = inconclusive; nt = no result given. Sampled rows, rich in hits. Any-hit rate of the full collection: about 3%. Potency means the concentration at half of the fitted maximal effect.

SMILES	SARS PLP yeast	Sm TGR inh
CC(=O)N1N=C(c2ccco2)CC1c1ccco1 (centres undefined)	-2.6%	-24.0%
COc1cc(C2/C(=C(/O)c3ccc(OCC(C)C)cc3)C(=O)C(=O)N2CCN(C)C)ccc1O (centres undefined)	3.2%	44.7µM*
O=C(NCc1ccco1)C1(c2ccccc2)CCCC1	-0.1%	?
CCCCN(C)CCNC(=O)c1cn(C)c(=O)c2c1c1ccccc1n2C	3.4%	44.7µM*
COc1ccc(N2CCN(CCNC(=O)Nc3ccc(C)c(Cl)c3)CC2)cc1	-1.9%	-3.0%
Cc1cccc(-c2nnn3c2nc(NCCc2ccc(S(N)(=O)=O)cc2)c2cc(Cl)ccc23)c1	nt	8.1%
COc1ccccc1NC(=O)CCCC(=O)OCC(=O)c1ccc(F)cc1	-2.1%	-3.9%
CS(=O)(=O)c1ncc(Cl)c(C(=O)Nc2ccc3ccccc3c2)n1	-3.4%	nt
Cc1ccc(OC(C)C(=O)N2CCN(CCc3ccncc3)CC2)cc1C (centres undefined)	nt	-34.4%
CCc1nnc(NC(=O)c2nc(S(=O)(=O)Cc3ccccc3)ncc2Cl)s1	5.3%	31.6µM*
CCC1CCCCN1S(=O)(=O)c1cc(C(=O)Nc2ccc(C)c(F)c2)ccc1F (centres undefined)	nt	6.8%
c1ccc2c(c1)CC(CN1CCNCC1)O2 (centres undefined)	0.7%	14.1µM*
Cc1ccc(NC(=O)CC(C)S(=O)(=O)c2ccc3c(c2)NC(=O)CO3)c(C)c1 (centres undefined)	nt	4.9%
Cc1cccc(Cn2c(=O)n(Cc3ccc(C(=O)NC4CCN(Cc5ccccc5)CC4)cc3)c(=O)c3ccccc32)c1	nt	10.3%
Cn1cnc([N+](=O)[O-])c1Oc1cccc(O)c1	-10.3%	31.6µM*
Cc1ccc(C(=O)NCc2ccco2)cc1Br	-7.2%	44.7µM*
O=C(OCn1ncc(Br)c(Br)c1=O)c1ccc(F)cc1	-46.3%	2µM*
Oc1cc2c(cc1O)C1c3ccc(O)c(O)c3OCC1(O)C2 (centres undefined)	-0.5%	0.708µM*
Cn1cc(S(=O)(=O)N2CCCCCC2)cc1C(=O)NCc1ccccc1Cl	nt	2.1%
Cc1ccc(Nc2ccc([N+](=O)[O-])nc2[N+](=O)[O-])cc1	-6.5%	44.7µM*
O=C(COC(=O)c1ccc(S(=O)(=O)NCc2ccco2)cc1)NCCC1=CCCCC1	-4.4%	44.7µM*
C=CCN=c1scc(-c2ccc(F)cc2)n1/N=C/c1ccccn1	-2.1%	-15.1%
CCOc1ccccc1C(=O)NCC(c1ccc(N(C)C)cc1)N1CCc2ccccc21 (centres undefined)	nt	9.5%
CN(C)c1ccc(N=Nc2ccc(C(=O)O)cc2)cc1	0.8%	39.8µM*
COc1ccccc1CCNC(=O)/C(=C/c1cccnc1)NC(=O)c1ccccc1	-24.9%	?
SMILES	SARS PLP yeast	Sm TGR inh
Cc1ccccc1C(=O)Nc1ccc(S(=O)(=O)N2CCC(c3nc4ccccc4s3)CC2)cc1	nt	2.1%
CCOC(=O)C1CCCN(c2c(N3CCN(C4CCCCC4)CC3)c(=O)c2=O)C1 (centres undefined)	-7.8%	2.4%
Cc1nc2cc(Cl)c(Cl)cc2n1CCCO	0.2%	-8.1%
CCC1CN(C(=O)N2CCC(C(=O)N(C)Cc3ccccc3)CC2)c2ccccc2O1 (centres undefined)	nt	1.9%
Cc1nc(N2CCOCC2)[nH]c(=O)c1C(O)C(Cl)(Cl)Cl (centres undefined)	-1.0%	44.7µM*
CCN(CC)S(=O)(=O)c1ccc(OCC(=O)NCc2ccco2)cc1	0.4%	22.4µM*
O=C(c1ccc2c3c(cccc13)CC2)C1CCCN(Cc2ccncc2)C1 (centres undefined)	-1.2%	-18.7%
CC(C)NC(=O)CN1C(=O)CCn2nc(-c3cn(C)c4ccccc34)cc21	nt	11.0%
COC(=O)c1ccccc1NC(=O)c1sc(Cl)nc1C	-4.3%	-25.7%
CC(=O)Nc1ccc(NC(=O)CN2C(=O)NC3(CCCCCCC3)C2=O)cc1	-16.3%	nt
O=C1/C(=C/c2cccnc2)CC/C1=C\c1cccnc1	0.3%	-26.5%
O=C(NCC1CC1)c1ccc(Nc2nc3ccc(Br)cc3[nH]2)cc1	-1.1%	3.55µM*
CC(C)N(Cc1ccccc1)C(=O)c1nc(-c2ccc(Cl)cc2)n2c1CCCCC2	nt	-5.8%
O=C(CCl)N1CCCC1c1ccc2c(c1)OCCO2 (centres undefined)	2.9%	3.55µM*
C#CCOCCOCCOCCNc1nc(N2CCN(C(=O)CCCCCCCCCCNC(=O)[C@H]([C@@H](C)CC)n3cc(CCCCN=C(N)N)nn3)CC2)nc(N2CCN(C(=O)CCCCCCCCCCNC(=O)[C@H]([C@@H](C)CC)n3cc(CCCCN=C(N)N)nn3)CC2)n1	-1.7%	39.8µM*
Cc1[nH]c2ccccc2c1/C=N/Nc1cccc(C(=O)O)c1	-2.0%	44.7µM*
COc1cccc(/C=N/NC(=O)N/N=C/c2cccc(OC)c2O)c1O	6.8%	-4.7%
CCOC(=O)c1cc(OC(=O)c2cc(OC)cc(OC)c2)n(-c2ccccc2)n1	nt	6.6%
CC(C)CCNC(=O)CCCOc1cc(=O)n(C)c2ccccc12	4.0%	12.3%
O=C(NCCSCc1cccc(Cl)c1)C1CCN(S(=O)(=O)Cc2ccccc2)CC1	nt	-9.4%
Clc1cccc(-n2cc(-c3ccccc3)c3c(N4CCCCC4)ncnc32)c1	nt	34.0%
S=C(Nc1ccccc1)Nc1ccc(Br)cc1	-5.0%	?
CC(C)C(=O)N1CCN(c2nc(-c3ccc(Cl)cc3)cs2)CC1	0.5%	31.6µM*
C[n+]1cccc2ccc3c(c21)OC(N)=C(C#N)C3c1ccccc1 (centres undefined)	1.2%	-10.1%
O=C(NNC(=O)c1cccc2ccccc12)c1ccccc1O	-0.2%	3.2%
SMILES	SARS PLP yeast	Sm TGR inh
CC1(c2nnc(-c3ccncc3)o2)CC(c2ccc([N+](=O)[O-])cc2)=NO1 (centres undefined)	0.8%	35.5µM*
CN(C)c1ccc(C2C=C(c3ccccc3)Nc3nnnn32)cc1 (centres undefined)	nt	0.7%
COCCn1c(C)cc(O)c(C(c2ccccc2)N2CCN(c3ccc(F)cc3)CC2)c1=O (centres undefined)	nt	3.16µM*
COc1cccc(NC(=O)Cn2c(=O)n(-c3ccc(C)cc3)c(=O)c3ccc(C(=O)NCc4ccco4)cc32)c1	nt	1.1%
Cc1ccc(-c2nnn(CC(=O)N(CC(=O)NCc3ccccc3)c3cccc(C)c3C)n2)o1	-2.9%	22.4µM*
COc1ccc(N(Cc2cccs2)C(=O)COc2ccc(C(C)C)cc2)cc1	nt	3.2%
Cn1nnnc1SCC(=O)N1N=C(c2ccc(Cl)cc2)CC1c1ccco1 (centres undefined)	0.3%	nt
C#CCOCCOCCOCCNc1nc(N2CCN(C(=O)[C@H](Cc3ccc(O)cc3)n3cc(CCO)nn3)CC2)nc(N2CCN(C(=O)[C@H](Cc3ccc(O)cc3)n3cc(CCO)nn3)CC2)n1	7.5%	39.8µM*
